Experimental findings from PubChem BioAssay (NCI) are described below.

The panel holds about 83,000 compounds, 20% with a hit somewhere; the sample as a whole holds those more often.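 For each line, cells grew in 96-well plates with the test compound present at a single concentration for 48 hours.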 The source made the active and inactive calls. The calls were made as follows: active = growth percent below 10; inactive = the rest.

The first assay has as its system DU-145 prostate. In words: NCI-60 one-dose screen, 48 h (100 = growth as untreated, 0 = no growth, -100 = all killed). The conditions noted are these: 10 µM unless noted.
In the case of `Cc1ccc(NC(=S)NNC(=S)NNc2ccccc2)cc1C`, the growth is 77.9% (inactive).

For `CCC(C)N(c1ccc(Cl)cc1)c1nc(-c2ccc(Br)cc2)cs1` (stereo not given), the growth is 108% (inactive).

For `c1ccc(CNc2c3ccccc3nc3ccccc23)cc1`, the growth is 48.6% (inactive).

Take `C=C(C)[C@@H]1CC[C@]2(C(=O)NCC#CCN3CCN(C)CC3)CC[C@]3(C)[C@H](CC[C@@H]4[C@@](C)(CCC#N)[C@H](C(=C)C)CC[C@]43C)[C@@H]12`: the growth was 57.5% (inactive).

For `O=C1C(Cl)=C(Nc2ccc(O)cc2)C(=O)N1Cc1ccc(Cl)cc1`, the growth is 90.2% (inactive).

With `O=Cc1ccc([N+](=O)[O-])s1`, the growth was 110% (inactive).

For the molecule `COc1cc(/C=C\c2cc(/C=C\c3ccc(O)c(OC)c3)n(C(=O)COc3ccc(Cl)cc3Cl)n2)ccc1O`, the growth was 16.5% (inactive).

`CC1(c2ccccc2O)NN=C(/N=C/c2cccc([N+](=O)[O-])c2)N1C(Cc1c[nH]c2ccccc12)C(=O)O` (stereo not given): the growth was 114% (inactive).

For `COC(=O)CNC(=O)[C@H](Cc1ccccc1)NCc1ccncc1`, the growth was 105% (inactive).

In the case of `O=C(Nc1cccnc1Nc1ccc(F)cc1)c1cn(Cc2cccc(Oc3ccccc3)c2)nn1`, the growth is 84.5% (inactive).

In the case of `COc1ccc(-c2cn(-c3cc(OC)c(OC)c(OC)c3)c(=O)n2C(C)=O)cc1`, the growth was 106% (inactive).

Regarding `COc1ccc(-c2nnc3n(C)c(=O)c4ccccc4n23)cc1N`, the growth is 33.3% (inactive).

With `CCN(CC)c1ccc(/C=C/C(=O)c2ccc(Nc3nc(Nc4ccccc4)nc(Nc4ccccc4)n3)cc2)cc1`, the growth is 51.6% (inactive).

Turning to `COP(=O)(OC)C(C)(C)CC(=O)CC(C#N)(C#N)C(C#N)C#N`, the growth is 113% (inactive).

For `N#CC1CCc2c(c(-c3cn[nH]c3C(F)(F)F)nc3c(F)cc4[nH]ncc4c23)C1` (stereo not given), the growth is 48.2% (inactive).

The next assay relates to K-562 leukemia. The assay is described as above. The conditions noted are these: 10 µM unless noted.
Regarding `C=C(C)[C@@H]1CC[C@]2(C(=O)NCCNCCN)CC[C@]3(C)[C@H](CC[C@@H]4[C@@]5(C)C/C(=C/c6ccncc6)C(=O)C(C)(C)[C@@H]5CC[C@]43C)[C@@H]12`, the growth was 86.4% (inactive).

With `CS(=O)(=O)C1=CN(CCO)C(=O)N2CCCN=C12`, the growth is 118% (inactive).

With `Cc1ccc(Sc2nnc(/N=C3\C(=O)Nc4ccccc43)s2)cc1`, the growth was 95.5% (inactive).

For `CCOc1nc(-c2ccccc2)cc2c(O)c(C(=O)NN)[nH]c(=O)c12`, the growth was 134% (inactive).

On to `O=C1Nc2ccc(Br)cc2/C1=N/c1n[nH]c(=S)s1`, for which the growth was 90.8% (inactive).

With `CCCCCCCCCCCCCCCC(N)c1ccccc1` (stereo not given), the growth is 0.445% (active).

With `CCc1n(Cc2ccc3ccccc3c2)cc[n+]1Cc1ccc2ccccc2c1`, the growth is 8.91% (active).

As to `Cc1ccc(-c2nc(N3CCNCC3)c3oc(-c4ccccc4)nc3n2)cc1`, the growth is -73.3% (active).

Turning to `O=C(OCc1ccc2cccc(O)c2n1)N1CCN(C(=O)c2cc3cc(F)ccc3[nH]2)CC1`, the growth was 1.96% (active).

In the case of `CN1CCN(Cc2ccc(NC(=O)c3cncc(C#Cc4cnc(N)c5ccccc45)c3)cc2C(F)(F)F)CC1`, the growth was -13.3% (active).

As for `CO/N=C(/C)c1ccc(NC(=O)CSc2nnc(-c3ccncc3)n2-c2ccccc2)cc1`, the growth is 91.6% (inactive).

Consider `CC(=O)OC[C@]12CCC(C)(C)C[C@H]1[C@@]1(O)[C@H](O)C[C@@H]3[C@@]4(C)CCCNC(C)(C)[C@@H]4CC[C@@]3(C)[C@]1(C)CC2`, for which the growth is 106% (inactive).

In the case of `COc1cc(-n2cc(-c3cc(O)c(C/C=C(\C)CCC=C(C)C)c(O)c3)nn2)cc2c1O[C@]1(C)CC[C@@H](O)C(C)(C)[C@H]1C2`, the growth is 3.36% (active).

As to `CC(=O)c1cc(O)c2ccccc2c1O`, the growth is 58% (inactive).

Consider `CC[C@]12C=CCN3CC[C@@]4(c5cc(NC(=O)CCC(=O)OCc6cn(Cc7ccc(F)cc7)nn6)c(OC)cc5N(C)[C@H]4[C@@](O)(C(=O)OC)[C@@H]1OC(C)=O)[C@@H]32`, for which the growth is 99.8% (inactive).

With `Cc1nn(-c2ccccc2)c(Oc2ccccn2)c1-c1nc2ccccc2s1`, the growth was 90.7% (inactive).

For the molecule `O=C(Cn1c2c(c3ccccc31)CCCC2)Nc1ccc(-c2nc3ccccc3s2)cc1`, the growth is 74.4% (inactive).

Consider `N#Cc1c(N)nnn1Cc1cc(=O)oc2c1ccc1ccccc12`, for which the growth was 93.6% (inactive).

For `O=C1N[C@@H]2NC(=[N+]3CCOCC3)N[C@@H]2N1`, the growth was 98.6% (inactive).

Take `CCN1C(=O)N(CC)C2C1NN=c1s/c(=C\c3ccc(Cl)cc3Cl)c(=O)n12` (stereo not given): the growth was -83.7% (active).

For `CC1=C(Nc2ccc(N3CCN(C)CC3)cc2)C(=O)c2cncnc2C1=O`, the growth is 9.68% (active).

`O=c1oc2ccccc2cc1C1=NN=C(SCc2ccccc2)SC1`: the growth was 91.4% (inactive).

In the case of `O=C(O)CNC1=C(Cl)C(=O)c2ccccc2C1=O`, the growth is 93.4% (inactive).

For the molecule `N#CC1=C(c2ccc(Cl)cc2)Nc2c(c(-c3ccc(Cl)cc3)nn2-c2ccccc2)C12C(=O)Nc1ccc(Cl)cc12` (stereo not given), the growth was 24.3% (inactive).

Turning to `C=C(C)[C@@H]1CC[C@]2(C(=O)O)CC[C@]3(C)[C@H](CC[C@@H]4[C@@]5(C)C[C@@H](Cc6cn(CCO[C@@H]7O[C@H](COC(C)=O)[C@H](OC(C)=O)[C@H](OC(C)=O)[C@H]7OC(C)=O)nn6)[C@H](O)C(C)(C)[C@@H]5CC[C@]43C)[C@@H]12`, the growth was 53% (inactive).

For the molecule `Cc1ccc(NC(=S)NNC(=S)NNc2ccccc2)cc1C`, the growth is 8.18% (active).

As for `CCC(C)N(c1ccc(Cl)cc1)c1nc(-c2ccc(Br)cc2)cs1` (stereo not given), the growth was 92.4% (inactive).

With `c1ccc(CNc2c3ccccc3nc3ccccc23)cc1`, the growth is 12.3% (inactive).

`C=C(C)[C@@H]1CC[C@]2(C(=O)NCC#CCN3CCN(C)CC3)CC[C@]3(C)[C@H](CC[C@@H]4[C@@](C)(CCC#N)[C@H](C(=C)C)CC[C@]43C)[C@@H]12`: the growth was 2.05% (active).

Regarding `O=C1C(Cl)=C(Nc2ccc(O)cc2)C(=O)N1Cc1ccc(Cl)cc1`, the growth was 11.9% (inactive).

With `O=Cc1ccc([N+](=O)[O-])s1`, the growth was 75.4% (inactive).

As for `COc1cc(/C=C\c2cc(/C=C\c3ccc(O)c(OC)c3)n(C(=O)COc3ccc(Cl)cc3Cl)n2)ccc1O`, the growth was 4.41% (active).

As to `CC1(c2ccccc2O)NN=C(/N=C/c2cccc([N+](=O)[O-])c2)N1C(Cc1c[nH]c2ccccc12)C(=O)O` (stereo not given), the growth is 89.8% (inactive).

Turning to `COC(=O)CNC(=O)[C@H](Cc1ccccc1)NCc1ccncc1`, the growth was 89.1% (inactive).

Regarding `O=C(Nc1cccnc1Nc1ccc(F)cc1)c1cn(Cc2cccc(Oc3ccccc3)c2)nn1`, the growth is 18.8% (inactive).

Consider `COc1ccc(-c2cn(-c3cc(OC)c(OC)c(OC)c3)c(=O)n2C(C)=O)cc1`, for which the growth is 61.7% (inactive).

For `COc1ccc(-c2nnc3n(C)c(=O)c4ccccc4n23)cc1N`, the growth is 12.1% (inactive).

For the molecule `CCN(CC)c1ccc(/C=C/C(=O)c2ccc(Nc3nc(Nc4ccccc4)nc(Nc4ccccc4)n3)cc2)cc1`, the growth was 22.5% (inactive).

On to `COP(=O)(OC)C(C)(C)CC(=O)CC(C#N)(C#N)C(C#N)C#N`, for which the growth was 91.1% (inactive).

For the molecule `N#CC1CCc2c(c(-c3cn[nH]c3C(F)(F)F)nc3c(F)cc4[nH]ncc4c23)C1` (stereo not given), the growth is 36.3% (inactive).
